This note sets out measurements from PubChem BioAssay (NCATS).

Structures are written as SMILES. Inconclusive results are not listed. Active and inactive are the calls of the source. Calls follow the shape of the dose curve; as a rule, active = well fitted curve in the direction sought with a large enough effect; inconclusive = small, poorly fitted or top-dose-only effect, or another doubt; inactive = no such curve, though single readings can be large or run the other way.

Sequence of Protein phosphatase 1D (Homo sapiens) (O15297 whole entry, looked up): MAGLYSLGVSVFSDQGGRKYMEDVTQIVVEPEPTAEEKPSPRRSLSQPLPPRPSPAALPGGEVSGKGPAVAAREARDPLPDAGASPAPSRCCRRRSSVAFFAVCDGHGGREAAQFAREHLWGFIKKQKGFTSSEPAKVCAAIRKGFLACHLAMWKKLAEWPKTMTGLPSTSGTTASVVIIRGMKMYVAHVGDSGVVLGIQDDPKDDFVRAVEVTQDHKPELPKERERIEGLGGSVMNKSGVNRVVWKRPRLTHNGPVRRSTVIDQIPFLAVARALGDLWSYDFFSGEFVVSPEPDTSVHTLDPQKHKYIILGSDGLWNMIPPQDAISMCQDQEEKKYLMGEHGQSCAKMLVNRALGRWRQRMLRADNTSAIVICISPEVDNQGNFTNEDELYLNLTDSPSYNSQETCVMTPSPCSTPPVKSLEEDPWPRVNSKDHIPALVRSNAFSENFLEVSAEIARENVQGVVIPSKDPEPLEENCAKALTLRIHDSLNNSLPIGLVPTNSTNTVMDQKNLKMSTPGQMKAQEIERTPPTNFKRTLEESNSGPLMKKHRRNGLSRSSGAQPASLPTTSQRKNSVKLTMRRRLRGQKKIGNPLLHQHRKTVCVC

This assay has as its target Protein phosphatase 1D (Homo sapiens) (UniProt O15297). Briefly: Rhodamine-PBP qHTS Assay for Modulators of WT P53-Induced Phosphatase 1 (WIP1) (AID 1347425). To be noted: recombinant WIP1, Rhodamine-PBP phosphate fluorescence, real-time; series mostly up to 57.5 µM. A digest of the protocol: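 Read-out: Rhodamine-PBP fluorescence (ex 525/em 598 nm) for released Pi, read each minute for 11 min after adding 10 uM VEPPL-pS-QETFS; signal taken as f1 minus pre-substrate f0. Enzyme 5 nM WIP1 with 1 hr room-temperature compound preincubation.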
With `COC(=O)C1=C(C)NC(C)=C(C(=O)OCC(C)C)C1c1ccccc1[N+](=O)[O-]` (stereo unspecified), the outcome was inactive.

On to `COC(=O)C1=C(C)NC(C)=C(C(=O)OCC(C)=O)C1c1ccccc1[N+](=O)[O-]` (stereo unspecified), for which the outcome was inactive.

With `O=c1[nH]c2ccccc2n1CCCN1CCN(C(c2ccccc2)c2ccccc2)CC1`, the result was inactive.

For the compound `CCCSc1ccc2nc(NC(=O)OC)[nH]c2c1`, the result was inactive.

As for `CN(C)c1ccc(N=NS(=O)(=O)O)cc1`, the result was inactive.

For the compound `O=c1cc(-c2ccccc2)oc2ccccc12`, the result was inactive.

As for `[O-][n+]1ccccc1SSc1cccc[n+]1[O-]`, the outcome was inactive.

Regarding `Cc1c(Nc2ncccc2C(=O)O)cccc1C(F)(F)F`, the result was inactive.

Regarding `COC(=O)Nc1nc2ccc(C(=O)C3CC3)cc2[nH]1`, the result was inactive.

For the compound `S=c1[nH]c2ccccc2s1`, the result was inactive.

Turning to `Cc1[nH]cnc1CN1CCc2c(c3ccccc3n2C)C1=O`, the result was inactive.
